# Reference: the supplement of paper PMC4723716
# ± gives the uncertainty stated by the source. In all, about 9,900 compounds were measured (“viability index relative to DMSO control”: median about 1, lowest 2% from about 0.85 on). The sample as a whole holds a higher share of the lowest values than the screen did.
# Test system: Plasmodium falciparum NF54 stage V gametocytes
# Assay: viability index relative to DMSO control (fraction); higher = less gametocyte killing
# Conditions: 2.5 µM, incubation time: 72 h
# Method in brief: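 Gametocytes (P. falciparum NF54, stage V) were treated with compound at 2.5 µM for 72 hr at 37°C in low oxygen, in serum-free medium at 0.75% gametocytemia and 1.25% hematocrit. Counts of 20–70 µm2 red particles, taken from one field per well after MitoTracker Red CMXRos with saponin, were divided by the plate mean of solvent-only wells. This ratio is the viability index.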
# [1] = library set: Broad Institute DOS
# [2] = library set: Broad Institute Blood Stage
Compound,viability index [1],viability index [2]
CNC[C@H]1OCCCC[C@@H](C)Oc2ccc(NC(=O)Nc3ccc(OC)cc3)cc2C(=O)N([C@@H](C)CO)C[C@@H]1C,0.965 ± 0.12,
C[C@H](CO)N1C[C@H](C)[C@H](CN(C)S(=O)(=O)c2ccc(C#N)cc2)OCc2ccccc2-c2c(n(C)c3ccccc23)C1=O,,1.01 ± 0.03
COc1ccc2c3c([C@H](CO)N(CC4CC4)C[C@]33CCN(CC3)C(=O)NC3CCCC3)n(C)c2c1,0.955 ± 0.05,
O=C(Nc1ccc(F)cc1)N1CC(=O)N2[C@H](C1)[C@H](c1ccc(C#Cc3cccnc3)cc1)[C@@H]2CO,1.08 ± 0.07,
CC(C)(C)S(=O)N1Cc2cc(C(=O)N3CCN(Cc4ccccc4)CC3)nc(-c3cccc(-c4cc5ccccc5o4)c3)c2[C@H]1CCO (some centres undefined),0.7362 ± 0.0068,
COc1ccc2c3c([C@H](CO)NC[C@]33CN(Cc4ccc(cc4)-c4ccccn4)C3)n(C)c2c1,0.934 ± 0.11,
C[C@H](CO)N1C[C@H](C)[C@@H](CN(C)C(=O)Nc2ccc(C(F)(F)F)cc2)Oc2ccc(NS(=O)(=O)c3ccc(Cl)cc3)cc2CC1=O,0.917 ± 0.088,
CN1C(=O)c2cc(NC(=O)Nc3ccc(Cl)cc3)ccc2OC[C@@H]2O[C@H](CC(=O)NCCN3CCCCC3)CC[C@H]21,0.955 ± 0.11,
C[C@H](CO)N1C[C@H](C)[C@@H](CN(C)Cc2ccc(Oc3ccccc3)cc2)OCc2ccccc2-c2ccccc2C1=O,0.801 ± 0.016,
N#Cc1ccc(-c2ccc([C@@H]3[C@@H]4CN(C(=O)c5cccnc5)C[C@H]3N4)cc2)cc1,0.81 ± 0.2,
O=C(CN1CCOCC1)N1[C@H](CO)[C@H]2c3ccccc3NC[C@H]21,1 ± 0.088,
C[C@@H]1CN([C@@H](C)CO)C(=O)c2cccc(NC(=O)C3CCOCC3)c2O[C@H]1CN(C)C(=O)Nc1cccc2ccccc12,0.966 ± 0.063,
N#Cc1cccc(-c2ccc([C@@H]3[C@@H](CO)N4CCCCN(Cc5ccccc5F)C[C@H]34)cc2)c1,0.889 ± 0.028,
CO[C@H]1CN(C)C(=O)c2cc(NS(=O)(=O)CC(F)(F)F)ccc2OC[C@@H](C)NC[C@H]1C,1.07 ± 0.0046,
COc1ccc2c3c([C@H](CO)N(Cc4ccc5OCOc5c4)C[C@]33CN(C3)C(=O)c3ccc4OCOc4c3)n(C)c2c1,,0.435 ± 0.088
COCC(=O)Nc1ccc2c(c1)[C@@H]1C[C@@H](CC(=O)NCc3ccc4c(c3)OCO4)O[C@@H](CO)[C@@H]1O2,1.01 ± 0.047,
C/C=C/c1ccc([C@H]2[C@@H](CO)N(S(C)(=O)=O)[C@@H]2CN(C(C)=O)C(C)C)cc1,0.957 ± 0.06,
C[C@H](CO)N1C[C@H](C)[C@H](CN(C)S(=O)(=O)c2ccc(C(F)(F)F)cc2)OCc2ccccc2-c2c(n(C)c3ccccc23)C1=O,,0.693 ± 0.051
C[C@H]1CN([C@@H](C)CO)C(=O)c2ccccc2-c2ccccc2CO[C@@H]1CN(C)C(=O)[C@@H]1CCCN1C,0.946 ± 0.043,
N#C[C@@H]1[C@@H](c2ccc(-c3cccc(F)c3)cc2)[C@H](CO)N1C(=O)NC1CCCC1,0.935 ± 0.064,
COc1ccc(NC(=O)N(C)C[C@@H]2Oc3ccc(NC(=O)Nc4cccc5ccccc45)cc3CC(=O)N([C@@H](C)CO)C[C@H]2C)cc1,1.03 ± 0.033,
COc1ccc2c3c([C@H](CO)N(Cc4nccs4)C[C@]33CCN(CC4CCCC4)CC3)n(C)c2c1,0.841 ± 0.028,
COCC(=O)N1[C@H](C#N)[C@H](c2ccccc2-c2cccc(C)c2)[C@H]1CO,1.15 ± 0.053,

Compound,viability index [1],viability index [2]
C[C@H](CO)N1C[C@H](C)[C@H](CN(C)C(=O)C2CCCCC2)Oc2ncc(C#Cc3cccc(F)c3)cc2C1=O,,0.62 ± 0.074
C/C=C/c1ccc([C@H]2[C@@H](CO)N(C(=O)C3CC3)[C@H]2CNC(=O)NC(C)C)cc1,0.989 ± 0.018,
CCc1nc(N2[C@H](C#N)[C@@H](c3ccccc3-c3ccccc3C)[C@@H]2CO)sc1C,1.07 ± 0.088,
Cc1ccc(S(=O)(=O)N(C)C[C@@H]2Oc3cc(C#CC4CCCC4)ccc3S(=O)(=O)N([C@H](C)CO)C[C@H]2C)cc1,0.766 ± 0.091,
CC(C)CC#Cc1ccc([C@@H]2[C@@H](CO)N3CCCCN(C(=O)Nc4ccccc4)C[C@@H]23)cc1,1 ± 0.15,
COc1ccc(NC(=O)N2CCCCN3[C@@H](CO)[C@@H](c4ccc(-c5ccccc5F)cc4)[C@@H]3C2)cc1,0.993 ± 0.011,
OC[C@@H]1[C@H](c2ccc(-c3ccc(F)cc3)cc2)[C@H](CNC2CCCC2)N1CCC(F)(F)F,0.837 ± 0.1,
O=C(C1CCOCC1)N1CC(=O)N2[C@H](C1)[C@@H](c1ccc(C#CCc3ccccc3)cc1)[C@@H]2CO,1.06 ± 0.041,
O=C(C1CCOCC1)N1CC(=O)N2[C@H](CO)[C@H](c3ccc(/C=C/c4ccccc4)cc3)[C@@H]2C1,0.99 ± 0.011,
CN(C)C(=O)c1cccc(-c2ccc3c(c2)[C@@H]2[C@@H](CCN2C(=O)c2cnccn2)[C@@H](CO)N3)c1,1.12 ± 0.032,
Cc1noc(C)c1NC(=O)N(C)C[C@@H]1OCc2ccccc2-c2c(n(C)c3ccccc23)C(=O)N([C@@H](C)CO)C[C@H]1C,1.02 ± 0.1,
C[C@@H]1CN([C@H](C)CO)S(=O)(=O)c2ccc(C#Cc3cccc(F)c3)cc2O[C@@H]1CN(C)S(=O)(=O)c1cn(C)cn1,1.01 ± 0.055,
C[C@@H]1CN([C@H](C)CO)C(=O)c2cc(C#Cc3ccccc3)cnc2O[C@H]1CN(C)C(=O)c1ccccc1,0.965 ± 0.019,
C[C@H](CO)N1C[C@H](C)[C@H](CN(C)C(=O)Nc2ccc(C(F)(F)F)cc2)Oc2ccc(NS(=O)(=O)c3ccc(Cl)cc3)cc2CC1=O,1.009 ± 0.0083,
CO[C@H]1CN(C)C(=O)c2cc(NC(=O)NC(C)C)ccc2OC[C@@H](C)N(C(=O)CN(C)C)C[C@H]1C,1.03 ± 0.043,
Cc1ccc(S(=O)(=O)Nc2cccc3c2O[C@@H](CN(C)C(=O)Nc2ccc(C(F)(F)F)cc2)[C@@H](C)CN([C@H](C)CO)C3=O)cc1,1.08 ± 0.061,
COc1ccc(NC(=O)N2C[C@@]3(C2)CN([C@H](CO)c2c3c3ccc(OC)cc3n2C)C(=O)C2CCC2)cc1,,0.841 ± 0.05
C[C@@H]1CN([C@H](C)CO)C(=O)c2ccccc2-c2ccccc2CO[C@@H]1CN(C)Cc1ccccc1C(F)(F)F,0.806 ± 0.11,
O=C(C[C@@H]1C[C@@H]2c3cc(NS(=O)(=O)c4ccc(F)cc4)ccc3O[C@@H]2[C@H](CO)O1)N1CCc2ccccc2C1,1.13 ± 0.069,
C[C@@H]1CCn2nncc2COC[C@H]2CCCN2C1=O,1.04 ± 0.058,
COc1ccc(NC(=O)N(C)C[C@H]2Oc3c(NC(=O)Nc4ccccc4)cccc3C(=O)N([C@@H](C)CO)C[C@H]2C)cc1,,0.724 ± 0.05
C[C@@H]1CN([C@H](C)CO)C(=O)c2ccccc2-c2ccccc2CO[C@@H]1CN(C)Cc1cccc2c1OCCCO2,0.941 ± 0.019,
O=C(c1ccccc1)N1CC(=O)N2[C@H](CO)[C@H](c3ccc(-c4ccccc4)cc3)[C@@H]2C1,1.02 ± 0.066,

Compound,viability index [1],viability index [2]
C[C@@H]1CN([C@@H](C)CO)C(=O)CCCn2nncc2CO[C@H]1CN(C)S(=O)(=O)c1ccc(Oc2ccccc2)nc1,1 ± 0.074,
COc1ccc(NC(=O)Nc2cccc3c2O[C@@H](CN(C)Cc2ccc(C(=O)O)cc2)[C@@H](C)CN([C@@H](C)CO)C3=O)cc1,0.95 ± 0.17,
C[C@@H]1CN([C@H](C)CO)C(=O)Cc2cc(NC(=O)CCN3CCOCC3)ccc2O[C@@H]1CN(C)Cc1ccc(C(=O)O)cc1,1 ± 0.17,
CN(C[C@H]1N[C@@H](CO)[C@H]1c1ccc(-c2ccc(F)cc2)cc1)C(=O)C1CCC1,0.971 ± 0.025,
O=C(c1cnccn1)N1C[C@@H]2N[C@H](C1)[C@@H]2c1ccc(/C=C/c2ccccc2)cc1,1.05 ± 0.026,
CCCNC(=O)N1[C@H](C#N)[C@@H](c2ccc(C#Cc3cccc(F)c3)cc2)[C@@H]1CO,0.981 ± 0.013,
CCCN(C)C[C@@H]1OCCCC[C@H](C)Oc2ccc(NC(=O)CCCN(C)C)cc2C(=O)N([C@@H](C)CO)C[C@@H]1C,1.1 ± 0.14,
C[C@@H]1CN([C@@H](C)CO)C(=O)c2cccc(NC(=O)C3CCOCC3)c2O[C@@H]1CN(C)C(=O)Nc1cccc2ccccc12,0.974 ± 0.06,
CCCN(C)C[C@H]1Oc2cc(/C=C/c3ccccc3)ccc2S(=O)(=O)N([C@H](C)CO)C[C@H]1C,1.05 ± 0.026,
COc1cccc(-c2ccccc2[C@@H]2[C@H](C#N)N(C(=O)c3ccccn3)[C@H]2CO)c1,1.1 ± 0.072,
COc1ccc2c3c([C@@H](CO)NC[C@]33CN(CC4CCOCC4)C3)n(C)c2c1,1.07 ± 0.029,
O=C(c1ccccc1F)N1CC(=O)N2[C@H](CO)[C@H](c3ccc(-c4cccnc4)cc3)[C@H]2C1,,0.742 ± 0.068
CC(C)(C)S(=O)N1Cc2cc(C(=O)NCc3ccc4c(c3)OCO4)nc(-c3cccc(-c4cccc(F)c4)c3)c2[C@@H]1CCO (some centres undefined),1.04 ± 0.015,
COc1ccccc1-c1ccc2n(c1=O)C[C@@H]1[C@@H](CO)[C@H](C(=O)N3CCOCC3)[C@H]2N1CC1CC1,1.04 ± 0.016,
Cc1noc(C)c1S(=O)(=O)N(C)C[C@@H]1OCCCC[C@@H](C)Oc2ccc(N(C)C)cc2C(=O)N([C@@H](C)CO)C[C@H]1C,0.635 ± 0.13,
Cc1noc(C)c1NC(=O)N1C[C@@H](O)COC[C@@H]2O[C@H](CC(=O)N3CCc4ccccc4C3)CC[C@H]21,1.08 ± 0.11,
CC(C)C#Cc1ccc([C@H]2[C@H]3CN(C(=O)Cc4ccccc4)CC(=O)N3[C@H]2CO)cc1,1.045 ± 0.0096,
CC(C)NC[C@@H]1[C@H](c2ccc(C3=CCCCC3)cc2)[C@H](CO)N1S(C)(=O)=O,0.996 ± 0.022,
O=C(Cc1cccnc1)N1CC(=O)N2[C@H](CO)[C@@H](c3ccc(C4=CCCCC4)cc3)[C@H]2C1,0.9507 ± 0.0051,
O=C(C1CCCCC1)N1C[C@@H]2N[C@H](C1)[C@H]2c1ccc(-c2ccccc2F)cc1,1.08 ± 0.092,
O=C(c1cnccn1)N1CC(=O)N2[C@H](C1)[C@@H](c1ccc(-c3cccc(F)c3)cc1)[C@@H]2CO,1.02 ± 0.012,
O=C(Nc1cc(F)ccc1F)N1CCCCN2[C@H](CO)[C@H](c3ccc(C4=CCCCC4)cc3)[C@@H]2C1,0.935 ± 0.14,
C[C@H](CO)N1C[C@H](C)[C@@H](CN(C)C)OCc2ccccc2-c2c(n(C)c3ccccc23)C1=O,1.04 ± 0.08,
